Test systems include CDKL2; CDKL3; CDKL5; CHEK1; CHEK2; CIT; CLK1; CLK2; CLK3; CLK4.
Common to all, as to conditions: concentration: 1 μM, replicates: in singlicate; n = 1
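Further: KINOMEscan kinase panel screen.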

As for `Cl.Cl.c1ccc(-c2cc3ccncc3cc2OC2CCNCC2)cc1` [GSK1122999], the “%Inh” value was found to be 10% in the experiment on CDKL2; 0% in the experiment on CDKL3; 7% with CDKL5; 3% in the experiment with CHEK1; 0% in the experiment with CHEK2; 55% in the experiment on CIT. Also, the “%Inh” value came out at 64% in the experiment on CLK1, 32% with CLK2, 4% in the experiment on CLK3 and 71% with CLK4.
For `CN1c2ccc(-c3ccc(C(=O)NCCO)cc3)cc2-c2[nH]ncc2S1(=O)=O`, the “%Inh” value in the experiment with CDKL2 was 0%; with CDKL3 it was 1%; in the experiment on CDKL5, 0%; with CHEK1, 0%; in the experiment with CHEK2, 65%; in the experiment on CIT, 2%. Also, the “%Inh” value with CLK1 turned out to be 44%; in the experiment with CLK2 it was 86%; in the experiment with CLK3 it was 25%; with CLK4 it was 40%.
Take `Nc1nc(-c2ccccn2)c(-c2ccnc3ccccc23)s1` [GW548057]: the “%Inh” value is given as 24% in the experiment with CDKL2; 0% in the experiment with CDKL3; 0% with CDKL5; 0% in the experiment with CHEK1; 46% in the experiment with CHEK2; 6% in the experiment with CIT. Further, the “%Inh” value in the experiment on CLK1 was determined as 14%; with CLK2, 16%; in the experiment on CLK3 it was 30%; in the experiment with CLK4, 40%.
As for `Cc1ccc(O)cc1Nc1cc(C(F)(F)F)nc2ccc(-c3ccncc3)cc12` [GW630823], the “%Inh” value amounted to 0% in the experiment on CDKL2; 0% in the experiment on CDKL3; 0% in the experiment on CDKL5; 34% with CHEK1; 0% with CHEK2; 0% in the experiment on CIT. Also, the “%Inh” value amounted to 40% in the experiment with CLK1, 16% with CLK2, 0% in the experiment on CLK3 and 20% in the experiment on CLK4.
Consider `O=c1cc(N2CCOCC2)nc2n(Cc3cccc(Cl)c3)ccn12` [GSK2296823], for which the “%Inh” value in the experiment with CDKL2 stood at 26%; in the experiment with CDKL3, 0%; with CDKL5, 4%; with CHEK1, 18%; with CHEK2, 0%; in the experiment with CIT, 10%. For the same compound, the “%Inh” value in the experiment on CLK1 is 47%; with CLK2, 1%; in the experiment on CLK3 it was 20%; with CLK4, 24%.
Take `COc1ccc(NC(=O)Nc2ccc(C)c(-c3ccc(C(=O)Nc4ccncc4)cc3)c2)cc1` [GSK1398475]: the “%Inh” value in the experiment on CDKL2 turned out to be 30%; with CDKL3 it was 0%; with CDKL5 it was 0%; in the experiment on CHEK1, 11%; in the experiment with CHEK2, 0%; in the experiment on CIT, 69%. For the same compound, the “%Inh” value is 28% with CLK1, 0% with CLK2, 4% in the experiment on CLK3 and 5% in the experiment on CLK4.
For `O=C(Nc1ccccc1)Nc1ccc(Oc2ccc3nccn3n2)cc1`, the “%Inh” value in the experiment with CDKL2 turned out to be 5%; in the experiment with CDKL3, 0%; with CDKL5, 0%; in the experiment with CHEK1 it was 0%; with CHEK2, 49%; in the experiment on CIT, 3%. Besides, the “%Inh” value worked out at 30% in the experiment with CLK1, 0% with CLK2, 0% with CLK3 and 0% in the experiment with CLK4.
Turning to `CSc1ccc(NC2=C(c3ccccc3Cl)C(=O)NC2=O)cc1` [SB-342411], the “%Inh” value came to 14% in the experiment on CDKL2; 0% with CDKL3; 0% in the experiment on CDKL5; 0% in the experiment with CHEK1; 0% in the experiment with CHEK2; 23% in the experiment with CIT. In addition, the “%Inh” value in the experiment with CLK1 amounted to 74%; with CLK2, 88%; with CLK3 it was 43%; with CLK4, 53%.
As for `CCn1c(-c2ccncc2)nc2cnccc21` [SB-735216], the “%Inh” value in the experiment with CDKL2 was determined as 0%; in the experiment with CDKL3 it was 25%; in the experiment on CDKL5, 4%; with CHEK1 it was 0%; in the experiment with CHEK2, 0%; in the experiment with CIT it was 0%. Moreover, the “%Inh” value turned out to be 16% in the experiment on CLK1, 0% in the experiment with CLK2, 0% in the experiment on CLK3 and 16% in the experiment with CLK4.
`OCCOCCn1ccc2ncnc(Nc3ccc(Oc4cccc(Cl)c4)c(Cl)c3)c21`: the “%Inh” value with CDKL2 is reported as 0%; in the experiment with CDKL3, 5%; in the experiment with CDKL5, 0%; in the experiment on CHEK1, 0%; in the experiment on CHEK2, 0%; in the experiment on CIT, 2%. The “%Inh” value in the experiment with CLK1, in the experiment on CLK2, in the experiment with CLK3 and with CLK4 was 0% throughout.
Turning to `CC(C)N1CCC(n2cnc(-c3ccc(F)cc3)c2-c2ccnc(N)n2)CC1` [SB-223132], the “%Inh” value is given as 13% with CDKL2; 9% in the experiment with CDKL3; 0% with CDKL5; 0% in the experiment on CHEK1; 0% with CHEK2; 69% in the experiment on CIT. For the same compound, the “%Inh” value is listed as 5% in the experiment with CLK1, 0% with CLK2, 10% in the experiment on CLK3 and 0% with CLK4.
As to `COC(=O)c1cccc(NC(=O)NCCNc2ccnc(Nc3ccc(F)cc3)n2)c1` [GSK1379883], the “%Inh” value stood at 5% in the experiment on CDKL2; 0% in the experiment on CDKL3; 0% in the experiment with CDKL5; 0% in the experiment with CHEK1; 5% with CHEK2; 35% in the experiment on CIT. Also, the “%Inh” value in the experiment with CLK1 is given as 15%; in the experiment on CLK2 it was 0%; in the experiment on CLK3 it was 14%; in the experiment on CLK4, 42%.
On to `Fc1cccc(COc2ccc(Nc3ncnc4cc[nH]c34)cc2Cl)c1`, for which the “%Inh” value in the experiment on CDKL2 is given as 14%; in the experiment on CDKL3 it was 11%; in the experiment with CDKL5 it was 15%; with CHEK1, 10%; with CHEK2, 13%; in the experiment on CIT, 19%. Besides, the “%Inh” value worked out at 7% in the experiment with CLK1, 16% in the experiment on CLK2, 10% with CLK3 and 0% in the experiment with CLK4.
Turning to `FC(F)(F)c1cc(Nc2nccc(-c3c(-c4ccc(Cl)cc4)nn4ncccc34)n2)ccc1Cl` [GW829351], the “%Inh” value in the experiment on CDKL2 turned out to be 28%; in the experiment on CDKL3, 0%; in the experiment with CDKL5, 0%; with CHEK1 it was 0%; in the experiment on CHEK2, 4%; in the experiment with CIT it was 17%. Moreover, the “%Inh” value in the experiment with CLK1 turned out to be 0%; with CLK2, 22%; in the experiment on CLK3, 0%; with CLK4 it was 0%.
Regarding `Cc1ccc(C)c(NC(=O)NCCNc2ccnc(Nc3ccc(F)cc3)n2)c1` [GSK1379878], the “%Inh” value in the experiment with CDKL2 came to 0%; in the experiment on CDKL3, 0%; with CDKL5 it was 0%; with CHEK1, 5%; with CHEK2 it was 0%; in the experiment with CIT it was 8%. Besides, the “%Inh” value in the experiment on CLK1 is 23%; with CLK2, 0%; with CLK3, 0%; with CLK4, 0%.
For `CS(=O)(=O)CCNCc1ccc(-c2ccc3ncnc(Nc4ccc(OCc5ccccc5)c(Cl)c4)c3c2)o1.Cl` [GW574783], the “%Inh” value with CDKL2 was 11%; with CDKL3, 0%; in the experiment with CDKL5, 0%; in the experiment on CHEK1, 6%; with CHEK2 it was 0%; in the experiment on CIT, 23%. The “%Inh” value in the experiment on CLK1 was found to be 0%; in the experiment with CLK2, 0%; with CLK3, 0%; in the experiment with CLK4, 21%.
With `Nc1n[nH]c2nnc(-c3ccccc3)cc12` [SB-517389], the “%Inh” value in the experiment on CDKL2 was found to be 18%; in the experiment on CDKL3, 69%; in the experiment with CDKL5 it was 0%; in the experiment on CHEK1 it was 10%; in the experiment on CHEK2 it was 0%; in the experiment with CIT it was 29%. Moreover, the “%Inh” value in the experiment with CLK1 was determined as 43%; in the experiment on CLK2 it was 32%; in the experiment on CLK3, 19%; with CLK4, 19%.
Turning to `CC(=O)Nc1n[nH]c2ncc(-c3ccccc3)cc12` [SB-548492], the “%Inh” value is reported as 6% in the experiment on CDKL2; 0% with CDKL3; 0% in the experiment on CDKL5; 0% with CHEK1; 1% in the experiment with CHEK2; 4% with CIT. Besides, the “%Inh” value is 41% in the experiment on CLK1, 19% with CLK2, 32% in the experiment with CLK3 and 27% with CLK4.
In the case of `Cl.Fc1ccccc1COc1ccc(Nc2ncnc3ccc(-c4nnc(C(F)(F)F)o4)cc23)cc1Cl` [GW424170], the “%Inh” value was found to be 0% in the experiment with CDKL2; 0% in the experiment with CDKL3; 0% in the experiment on CDKL5; 5% in the experiment on CHEK1; 7% in the experiment on CHEK2; 11% with CIT. Also, the “%Inh” value is recorded as 31% in the experiment on CLK1, 0% in the experiment on CLK2, 4% with CLK3 and 13% in the experiment with CLK4.
Consider `Clc1cc(Nc2ncnc3cc[nH]c23)ccc1OCc1ccccn1`, for which the “%Inh” value is 0% in the experiment with CDKL2; 31% in the experiment on CDKL3; 8% in the experiment with CDKL5; 14% in the experiment with CHEK1; 13% with CHEK2; 18% in the experiment on CIT. Further, the “%Inh” value is given as 13% in the experiment on CLK1, 0% in the experiment on CLK2, 5% with CLK3 and 7% in the experiment with CLK4.
For the compound `CN1CCC(n2cnc(-c3ccc(F)cc3)c2-c2ccnc(NC3CCNCC3)n2)CC1` [SB-229482], the “%Inh” value in the experiment on CDKL2 is on record as 22%; with CDKL3 it was 3%; in the experiment with CDKL5 it was 0%; in the experiment with CHEK1, 0%; with CHEK2, 39%; in the experiment with CIT, 2%. The “%Inh” value worked out at 0% in the experiment on CLK1, 0% with CLK2, 4% in the experiment with CLK3 and 9% in the experiment on CLK4.

(Values after article PMC5540273 (PLoS ONE, 2017).)
